Assay results reported in PubChem BioAssay (NCI).
Compounds without any hit were thinned out: in the full panel of roughly 83,000, 20% have a hit.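 Activity criterion: percent growth below 10, measured after cells in 96-well plates were exposed to a single compound concentration for 48 hours.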 Calls of active or inactive are those of the source.

Assays:
Assay in all cases: NCI-60 one-dose screen, 48 h (100 = growth as untreated, 0 = no growth, -100 = all killed)
[1] = system: DU-145 prostate; details: 10 µM unless noted
[2] = system: K-562 leukemia; details: 10 µM unless noted
[3] = system: MALME-3M melanoma; details: 10 µM unless noted
[4] = system: RXF 393 renal; details: 10 µM unless noted
[5] = system: SF-295 CNS; details: 10 µM unless noted
[6] = system: UACC-257 melanoma; details: 10 µM unless noted
[7] = system: SNB-19 CNS; details: 10 µM unless noted
[8] = system: SK-MEL-5 melanoma; details: 10 µM unless noted
[9] = system: LOX IMVI melanoma; details: 10 µM unless noted
[10] = system: SK-MEL-2 melanoma; details: 10 µM unless noted
[11] = system: ACHN renal; details: 10 µM unless noted
[12] = system: HL-60(TB) leukemia; details: 10 µM unless noted
[13] = system: CCRF-CEM leukemia; details: 10 µM unless noted
[14] = system: MOLT-4 leukemia; details: 10 µM
[15] = system: OVCAR-8 ovarian; details: 10 µM unless noted
[16] = system: IGROV1 ovarian; details: 10 µM
[17] = system: OVCAR-3 ovarian; details: 10 µM unless noted
[18] = system: NCI/ADR-RES ovarian; details: 10 µM unless noted
[19] = system: T-47D breast; details: 10 µM unless noted
[20] = system: HCC-2998 colon; details: 10 µM unless noted

Measured: growth

COc1cc(C2=NN(c3ccccc3)C(c3sc(N(CCCl)CCCl)nc3Cl)C2)cc(OC)c1OC (stereo unspecified)
inactive: [1] 102% | [2] 74.3% | [3] 121% | [4] 106% | [5] 89.4% | [6] 87.4% | [7] 86.4% | [8] 88.4% | [9] 92.7% | [10] 85.2% | [11] 88.8% | [12] 96.2% | [13] 87.9% | [14] 70.9% | [15] 90.4% | [16] 106% | [17] 98.7% | [18] 93.8% | [19] 68.7% | [20] 99.9%

O=CN1N=C(c2ccccc2)CC1c1sc(N(CCCl)CCCl)nc1Cl (stereo unspecified)
inactive: [1] 111% | [2] 78.1% | [3] 111% | [4] 108% | [5] 94.8% | [6] 97.4% | [7] 90.9% | [8] 98.5% | [9] 98.6% | [10] 77.2% | [11] 90.9% | [12] 94% | [13] 104% | [14] 85.6% | [15] 91% | [16] 96% | [17] 96.1% | [18] 93.6% | [19] 83% | [20] 103%

Cc1ccc(N)cc1[As]=[As]c1cc(N)ccc1C (stereo unspecified)
active: [1] -40.6% | [2] -5.72% | [3] -90.7% | [6] -97.3% | [7] -47.5% | [8] -87.2% | [9] -56.9% | [11] -91.6% | [12] -43.9% | [13] -38% | [14] -29.9% | [15] -95.3% | [16] -90.8% | [17] -92.6% | [19] -41.9% | [20] -73.8%
inactive: [5] 73.2% | [18] 53.8%

C[C@]12CC[C@H](OC3OC(O)C(O)C(O)C3O)C=C1CCC1C2CC[C@]2(C)[C@@H](c3ccc(=O)oc3)CC[C@]12O (stereo partly specified)
active: [1] -100% | [2] -35.3% | [3] -47.6% | [4] -24.3% | [5] -77.7% | [7] -98.8% | [8] -96.3% | [9] -84.4% | [10] -61.3% | [12] -57.3% | [13] -33.8% | [14] -39.3% | [16] -12.1% | [17] -99.2% | [18] -71.2% | [19] -71.4% | [20] -90.4%
inactive: [6] 112%

O=C(CI)Nc1ccc(Br)cc1
inactive: [1] 23.3% | [4] 26.5% | [5] 98.2% | [6] 92.9% | [7] 92.1% | [8] 62.6% | [10] 76.4% | [12] 69.6% | [15] 11.9% | [18] 100% | [19] 26.7% | [20] 102%
active: [2] -41.1% | [3] -65% | [9] -78.6% | [11] -79.8% | [13] -31.7% | [14] -28.4% | [16] -55.2% | [17] -78.7%

CCC(CO)NC1CCCCC1 (stereo unspecified)
inactive: [1] 91.1% | [2] 16.6% | [3] 86.1% | [4] 45% | [5] 113% | [6] 89.9% | [7] 88.3% | [8] 93.4% | [9] 27.9% | [10] 81.2% | [11] 84.7% | [12] 60.9% | [14] 88% | [15] 78.9% | [16] 53.9% | [17] 100% | [18] 80.9% | [20] 86.4%

CCCCCN(CCCCC)CC(O)c1ccc(C)c(Cl)c1 (stereo unspecified)
inactive: [1] 118% | [2] 92.5% | [3] 105% | [5] 87% | [6] 95.4% | [7] 98% | [8] 103% | [9] 96.3% | [10] 101% | [11] 92.7% | [12] 116% | [13] 99% | [14] 110% | [15] 102% | [16] 92.2% | [18] 104% | [19] 91.2% | [20] 107%

ClCCN(CCCl)c1nc(Cl)c(C2CC(c3ccc(Cl)cc3)=NN2c2cc(Cl)cc(Cl)c2)s1 (stereo unspecified)
inactive: [1] 116% | [2] 91.7% | [3] 107% | [4] 119% | [5] 101% | [6] 94.4% | [8] 115% | [9] 106% | [10] 96.3% | [11] 106% | [12] 104% | [13] 99.7% | [14] 95% | [15] 99.1% | [16] 102% | [17] 108% | [18] 114% | [19] 98.8% | [20] 109%
